Assay results reported in PMC7819943, “Rice protein-binding microarrays: a tool to detect cis-acting elements near promoter regions in rice”.
Over roughly 35,000 sequences, “fluorescence intensity (a.u.)” has its median near 10,000; the highest 2% begin near 52,000. This is one part of a sample in which the highest values are shown more often than they occur.

What follows are sequences tested against T1, OsWOX13 (Oryza sativa, UniProt Q5QMM3 1-267) (assay: protein-binding microarray (RPBM); PBS, 2% BSA, 51.3 ng/ul salmon testes DNA, 50 uM zinc acetate, 200 nM TF, 25 C, 1 h; high values mean tight binding). Conditions: protein: recombinant; tags: N-terminal polyhistidine and DsRed monomer fusion (pET32a); label: CyDye5-dUTP incorporated in the synthesized complementary strand; 3' TTTTT single-stranded linker to array surface; dsDNA, one strand shown.
T1 sequence: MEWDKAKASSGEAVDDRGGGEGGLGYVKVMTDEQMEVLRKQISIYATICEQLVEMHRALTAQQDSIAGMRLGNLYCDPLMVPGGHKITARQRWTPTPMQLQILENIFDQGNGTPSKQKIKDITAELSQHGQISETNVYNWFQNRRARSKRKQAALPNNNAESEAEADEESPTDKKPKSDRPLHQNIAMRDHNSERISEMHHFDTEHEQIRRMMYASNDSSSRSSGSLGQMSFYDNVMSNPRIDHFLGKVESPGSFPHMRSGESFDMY
Method in brief: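 Ni–NTA purification followed expression in E. coli BL21-CodonPlus of transcription factors fused N-terminally to a polyhistidine tag and DsRed. At 200 nM in PBS with 2% BSA, salmon testes DNA and 50 µM zinc acetate, the protein was incubated for 1 h at 25 °C with a custom Agilent array that had been primer-extended with Cy5-dUTP and blocked with 2% BSA. After washing, the array was read on an Axon 4000B scanner. The binding signal is per-feature fluorescence intensity in arbitrary units.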

Sequence | binding signal
CCCCATCTGTATTTTAAATTTATATCCGCCACTGATTGTACGGAGTCACCTAGTGCAG | 4240 fluorescence intensity (a.u.)
CAAGATTTTAATAAATGCATAATTTTATGAATCGCATAGACGGAGTCACCTAGTGCAG | 7290 fluorescence intensity (a.u.)
AATGTGTTAGCGTTTAATTTGCGATTGGATTTGTTTCAGGCGGAGTCACCTAGTGCAG | 3560 fluorescence intensity (a.u.)
TTTACTCATGATTACGCTAATTATTCCACTCAATTCTCACCGGAGTCACCTAGTGCAG | 26100 fluorescence intensity (a.u.)
TTGCAATTGCCAATTTCTTTATTATATTGTTGGTTTAACTCGGAGTCACCTAGTGCAG | 16700 fluorescence intensity (a.u.)
ACTGATTTGTTTTATTGTTTTGATTTTAATCCTCTCAATTCGGAGTCACCTAGTGCAG | 38800 fluorescence intensity (a.u.)
AGCCAATCAGAATCCAAATAAAACATTCTTGCAGCAGGCGCGGAGTCACCTAGTGCAG | 15900 fluorescence intensity (a.u.)
TTTTGTAACTGATCGTTATTAGATCGGATTTGTTCATTGTCGGAGTCACCTAGTGCAG | 3360 fluorescence intensity (a.u.)
AGTCAGATGCTCATAATTGAAAGAAATGCTAGGGCCTGAACGGAGTCACCTAGTGCAG | 15200 fluorescence intensity (a.u.)
TCTAAACATATCCAGATAAATTATTCTGAGATGAGTCTCACGGAGTCACCTAGTGCAG | 3670 fluorescence intensity (a.u.)
TATTAAGAATTAGATTAGGATTAGGATTGTGTCAATGTTCCGGAGTCACCTAGTGCAG | 4860 fluorescence intensity (a.u.)
TCCATAATTAGCGGCTGATTACTGTAGCATCACTGTAGCACGGAGTCACCTAGTGCAG | 31200 fluorescence intensity (a.u.)
CCAAACAATTTCAGTTTCATCTAAATTGGAGTGGAGCTGGCGGAGTCACCTAGTGCAG | 11400 fluorescence intensity (a.u.)
CCCTTGATTTACTTGATAATTTGTTATAGGTCCCTATCCCCGGAGTCACCTAGTGCAG | 53400 fluorescence intensity (a.u.)
GATGATTGACTTATTATGCTATAATAATATGCTGAATGAACGGAGTCACCTAGTGCAG | 40600 fluorescence intensity (a.u.)
AATTCTGTGATTAGCGGGTGCTTTTCGAATGGATGGCATGCGGAGTCACCTAGTGCAG | 29200 fluorescence intensity (a.u.)
AAGTGATTGCCCTGGCTCAGAGTTGAGTAAACAATCAGGCCGGAGTCACCTAGTGCAG | 19900 fluorescence intensity (a.u.)
ATAAATTACTTTTCGTTTGCAAATATGCTGTTTGAATAAGCGGAGTCACCTAGTGCAG | 13300 fluorescence intensity (a.u.)
CAAATGTAATTTCGCACTATTCTTATCTAATGTTTGACATCGGAGTCACCTAGTGCAG | 4370 fluorescence intensity (a.u.)
CTTAACTTTAAATATATAATTTTATAATAATTTTACGTTGCGGAGTCACCTAGTGCAG | 17500 fluorescence intensity (a.u.)
TTATGATTTCAAGGTTAATGCTGCAGTTTCAAACAAGTTACGGAGTCACCTAGTGCAG | 3480 fluorescence intensity (a.u.)

Sequence | binding signal
TTCAATTGATATAGACACAGATCTATGTGATTCACTGACACGGAGTCACCTAGTGCAG | 21700 fluorescence intensity (a.u.)
TGCCGATTGATCTTTTATCCTTTGGGGCATATGCTCGAGTCGGAGTCACCTAGTGCAG | 24400 fluorescence intensity (a.u.)
TTGTAATTACATAAATTATACGAATTGTAAAGATTTGGCACGGAGTCACCTAGTGCAG | 54600 fluorescence intensity (a.u.)
GGGGCAAATTGGTCTTGTCATGAAAGCTAAAAGCCAAAGGCGGAGTCACCTAGTGCAG | 4730 fluorescence intensity (a.u.)
ATACATTGATTAATCAGCCAGCCAGCCAGCCAGCCACTGACGGAGTCACCTAGTGCAG | 28700 fluorescence intensity (a.u.)
AGCTGTTCCAATTATGAACTCACTAACTTTACATAGAGGTCGGAGTCACCTAGTGCAG | 3650 fluorescence intensity (a.u.)
GGTGATTGCATTTGATTGGGTGGAAAAGGTTTGATTTTGTCGGAGTCACCTAGTGCAG | 64900 fluorescence intensity (a.u.)
TTGTCCATCACAATTGCTAATTAACTAAGACACCCTTCCTCGGAGTCACCTAGTGCAG | 21100 fluorescence intensity (a.u.)
ATGGATTAATTAGGCTCAAAAGATTTGTCTCACTATTTCCCGGAGTCACCTAGTGCAG | 13500 fluorescence intensity (a.u.)
TTCATATAATTTATAAGGGACATAATGTAATCACCCTATACGGAGTCACCTAGTGCAG | 10300 fluorescence intensity (a.u.)
GAGAGAGAGATCAGCACATGATTGATTAAATATTAGCTTACGGAGTCACCTAGTGCAG | 19100 fluorescence intensity (a.u.)
ATTGATTGACCGAGCGCACTACTCTTTATCTTTTCGATTGCGGAGTCACCTAGTGCAG | 64900 fluorescence intensity (a.u.)
TGTGGGATGGATTTGTGGTGATTGAGAGGGTTTGAAAGGGCGGAGTCACCTAGTGCAG | 15700 fluorescence intensity (a.u.)
CATGAATTGGAAGATTTGATGCACTGATACTCCATGAAGACGGAGTCACCTAGTGCAG | 8060 fluorescence intensity (a.u.)
ACATATAATTGCCACGTCAGCGCCACATCAATGCCACGTGCGGAGTCACCTAGTGCAG | 23200 fluorescence intensity (a.u.)
TAGGATTATGTTGGTGATGATGATGACTAGTGTGCCTGAACGGAGTCACCTAGTGCAG | 4220 fluorescence intensity (a.u.)
AGATAGATTAATATATGATAAATCACTAATATCAAATTTACGGAGTCACCTAGTGCAG | 5780 fluorescence intensity (a.u.)
GTGTGATTTGCTAATTGGGTTTGTTATGAAGCTGGTTATCCGGAGTCACCTAGTGCAG | 54000 fluorescence intensity (a.u.)
CACTATAGTTACAGTGTAATTACATGCAAGTTACAGTGTACGGAGTCACCTAGTGCAG | 5020 fluorescence intensity (a.u.)
AGTTATTGATAACATAAGCCTTAAAAGTTCGCCCTAACCTCGGAGTCACCTAGTGCAG | 4600 fluorescence intensity (a.u.)
CTAATGACGAATTAATTAGAATTAATAGATTTATCTTGCACGGAGTCACCTAGTGCAG | 53300 fluorescence intensity (a.u.)
